# Experimental data from PubChem BioAssay (NCI).
# Values joined by “and” are separate entries in the source; they are usually repeats but may differ in a detail not shown here. Equal values may be shown once. This is part of a sample that, as a whole, favours compounds with a hit. Of some 83,000 tested, about 20% had one in any assay.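 Testing used 96-well plates and a 48-hour single-concentration exposure. Example: -40 means 40% of the starting cells died.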 Active and inactive are the calls of the source. Rule for the calls: active = growth percent below 10; inactive = the rest.
# Tested on: HL-60(TB) leukemia
# Experiment: NCI-60 one-dose screen, 48 h (100 = growth as untreated, 0 = no growth, -100 = all killed)
# Settings: 10 µM unless noted
row,Structure (SMILES),growth
1,NC1CCC(C(=O)O)CC1 (stereo not given),113% (inactive) and 110% (inactive)
2,Oc1ccc(-c2nnc3c4[nH]ccc4ncn23)cc1,106% (inactive)
3,CC12CCC(C(=O)CC1=O)C2(C)C (stereo not given),71.5% (inactive) and 93.6% (inactive)
4,N#Cc1cnn2c(-c3ccc(Cl)cc3)nc(NC3CC3)nc12,98.2% (inactive)
5,O=C(CCc1nnc2sc(-c3ccc(Cl)cc3Cl)nn12)c1nc2ccccc2[nH]1,3.48% (active)
6,COc1ccc(/C(C)=C(/c2ccc(OCCCN(C)C)cc2)c2ccc(OC(=O)Cc3ccccc3)cc2)cc1,72% (inactive)
7,CCN(CC)CCOC(=O)c1cccnc1,101% (inactive)
8,O=C1c2ccc3c4ccc5c6c(ccc(c7ccc(c2c37)C(=O)N1CCC[P+](c1ccccc1)(c1ccccc1)c1ccccc1)c64)C(=O)N(CCC[P+](c1ccccc1)(c1ccccc1)c1ccccc1)C5=O,54.6% (inactive)
9,COc1ccc(NC(=O)C2c3ccccc3C(=O)N(CC(C)C)C2c2cccs2)cc1 (stereo not given),90% (inactive)
10,CCN(CC)c1ccc(N=O)cc1,33.1% (inactive)
11,COc1cc2nc(N3CCC[C@@H](NC4=CC(=O)c5ccccc5C4=O)C3)nc(N)c2cc1OC,-60.3% (active)
12,COc1ccc(S(=O)(=O)NCCNc2nccc(-c3c(-c4cccc(F)c4)nc4sccn34)n2)cc1,58.8% (inactive)
13,Cc1nn(-c2ccc(Cl)cc2)c2ncnc(N/N=C/c3ccccc3O)c12,-4.93% (active) and 1.67% (active)
14,O=c1cc(-c2ccccc2)oc2cc(OCc3cn(Cc4ccc(F)cc4)nn3)cc(O)c12,104% [100 µM] (inactive)
15,O=C1/C(=C/c2ccc(Cl)c(Cl)c2)CN(C(=O)C(Cl)Cl)C/C1=C\c1ccc(Cl)c(Cl)c1,-15.2% (active)
16,CCOC(=O)c1cc(-c2ccc([N+](=O)[O-])cc2)n(-c2ccc(C(=O)O)c(O)c2)c1C,31% (inactive)
17,O=C(/C=C/c1ccccc1)c1cccc(OCCCOc2cccc(C(=O)/C=C/c3ccccc3)c2)c1,82.3% (inactive)
18,COC(=O)c1cccc(NC(=O)c2ccc(-c3cccc(N)c3)o2)c1,99.9% (inactive)

row,Structure (SMILES),growth
1,COC1(OC)N=C(N)C2(C#N)C3(C(=O)Nc4ccccc43)C12C#N (stereo not given),72.5% (inactive)
2,C=C[C@]1(C)C=C2C(=O)[C@@]3(O)OC(=O)[C@@]4(CCCC(C)(C)[C@H]34)[C@@]2(O)CC1,-25% (active)
3,CCOC(=O)CC[C@H](NC(=O)c1ccc(NC)c2ccccc12)C(=O)OCC,105% (inactive)
4,COC1=C(Br)C(=O)C(OC)=C(Br)C1=O,8.67% (active)
5,Cc1[nH]c(C(=O)Nc2ccc(C(=O)N3CCN(c4cc5c(cc4F)c(=O)c(C(=O)O)cn5C4CC4)CC3)cc2OC(C)C)c(Cl)c1Cl,92.7% (inactive)
6,CCOC(=O)c1c(NC(=O)c2ccc(C(C)C)cc2)sc2c(CN(C)C)c(O)ccc12,-34.8% (active)
7,O=C(Nc1cccc(-n2ccc3c(NC(=O)c4ccccc4)nccc32)c1)c1ccc(Cl)c(C(F)(F)F)c1,-32.3% (active) and 56.6% (inactive)
8,COC(=O)c1cc(C(=O)OC)cc([N+](=O)[O-])c1,85.8% (inactive)
9,C=C(C)[C@@H]1CC[C@]2(C(=O)OCCCC[P+](c3ccccc3)(c3ccccc3)c3ccccc3)CC[C@]3(C)[C@H](CC[C@@H]4[C@@]5(C)CC[C@H](OC(=O)C(Cl)Cl)C(C)(C)[C@@H]5CC[C@]43C)[C@@H]12,-49.9% (active)
10,CN(C)c1ccc(-c2c(C#N)c(N)nn2C(=O)c2ccc(NC(=O)c3ccccn3)cc2)cc1,96.5% (inactive)
11,O=[N+]([O-])c1ccc(NS(=O)(=O)c2cc(Cl)ccc2Cl)c2ccccc12,33.4% (inactive)
12,Cc1nn(-c2ccccc2)c(N2CCOCC2)c1-c1nc2ccc([N+](=O)[O-])cc2[nH]1,77.1% (inactive)
13,O=C(Nc1ccc(-c2nc(N3CCOCC3)c3cccn3n2)cc1)Nc1cccnc1,12% (inactive)
14,NC(N)=N/N=C/c1ccc(-c2ccc(-c3ccc(Cl)cn3)s2)cc1,97.8% (inactive)
15,CN1CCc2c(Sc3ccc(C(=O)NO)cc3)c3ccccc3n2C1,60.3% (inactive)
16,N#Cc1ccc2c(c1)C(=O)c1c-2n(CCCN)c(=O)c2cc([N+](=O)[O-])ccc12,-91.8% (active)
17,Nc1cc(N)c(S(=O)(=O)O)cc1N=Nc1cc([N+](=O)[O-])ccc1O,92.5% (inactive)
